The source of these data is PubChem BioAssay AID485273 (Sanford-Burnham Center for Chemical Genomics, 2010).

Values joined by “and” are separate entries in the source; they are usually repeats but may differ in a detail not shown here. Equal entries are not always repeated. The whole screen tested about 330,000 compounds, of which about 1,500 (0.45%) were called active. The entries come from a sample that favours actives as a whole. Unmarked numbers belong to inactive results. Rule as the data show it: active = inhibition above about 45% (passing the limit was not always enough); inconclusive = no clear call, values can overlap the other calls.

Sequence of Ubiquitin-conjugating enzyme E2 N (Homo sapiens) (P61088 whole entry, looked up): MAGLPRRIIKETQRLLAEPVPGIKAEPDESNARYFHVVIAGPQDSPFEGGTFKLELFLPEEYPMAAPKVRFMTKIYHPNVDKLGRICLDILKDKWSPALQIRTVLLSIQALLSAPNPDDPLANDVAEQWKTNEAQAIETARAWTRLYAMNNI

The test has as its target Ubiquitin-conjugating enzyme E2 N (Homo sapiens) (UniProt P61088). Briefly: UBC13 polyubiquitin chain formation inhibitors, primary screen, biochemical, TR-FRET, uHTS (AID 485273). The settings on record: at 20 µM, active compounds read high. (In general: Time-resolved FRET reads energy transfer from a long-lived donor to a nearby acceptor.)
Turning to `COC(=O)Nc1ccc(S(=O)(=O)N(C)CC(F)(F)C(F)F)cc1`, the inhibition – broadly, the relative decrease from the control value, in per cent – was 4.1%.

Turning to `CCCNC(=O)NC(=O)COC(=O)CC(NC(N)=O)c1ccc(Cl)cc1` (stereo not drawn), the inhibition was 1%.

Turning to `Cn1c(=O)c2c(-c3cccc(Br)c3)c(C#N)c(N)nc2n(C)c1=O`, the inhibition was -5.6%.

For the compound `Cc1ccc(Nc2nc(N)nc(CN3CCN(Cc4ccccc4)CC3)n2)cc1Cl`, the inhibition is 8.9%.

For the compound `Cc1cccc(OCC(O)CN2CCN(CCN3C(=O)c4cccc5cccc(c45)C3=O)CC2)c1C` (stereo not drawn), the inhibition is 83% (active).

On to `CCN(CC)S(=O)(=O)c1ccc(NC(=O)c2cccnc2Cl)c(NC(=O)c2cccnc2Cl)c1`, for which the inhibition was -5.6%.

Regarding `CN(C)[C@@H]1C(=O)C(C(N)=O)=C(O)[C@@]2(O)C(=O)C3=C(O)c4c(O)ccc(Cl)c4[C@@H](O)[C@H]3C[C@@H]12`, the inhibition was 6.5%.

Turning to `Cc1cccc(Nc2nc(NCCO)nc(N3CCCC3)n2)c1`, the inhibition is 11.1%.

`Cc1ccc(NC(=O)c2sc3nc(N)c(C#N)cc3c2N)cc1`: the inhibition was 1%.

`Cc1ccc2nc(Nc3ccccc3O)nc(-c3ccccc3)c2c1`: the inhibition is 0.7%.

Regarding `C#CCNC(=O)C1=C[C@@H](c2ccccc2)[C@H](CCCO)[C@@H](OCC)O1`, the inhibition was 0.9%.

Turning to `O=C(NNC(=O)c1cc(-c2ccccc2Cl)nc2ccccc12)c1csc(N2CCOCC2)n1`, the inhibition is 1.5%.

As for `Cc1ccc(NC(=O)Cc2nnc(SCC(=O)Nc3nncs3)n2C)cc1`, the inhibition is -2.3%.

For `C[C@@H](CN1CCC[C@H]1CN1C(N)=NC[C@@H]1Cc1ccccc1)N1C[C@@H](Cc2ccccc2)N(CCCC2CCCC2)C1=N`, the inhibition is 62.2% (active).

Consider `CN1CCN(CCCNC(=O)c2ccc(/C=C3\Oc4ccccc4N(Cc4ccc(Cl)cc4)C3=O)cc2)CC1`, for which the inhibition is 80.8% (active).

For `O=C(Cn1c[n+](CC(=O)c2ccc([N+](=O)[O-])cc2)cn1)c1ccc([N+](=O)[O-])cc1`, the inhibition is -18.4% and -8%.

As to `C=CCNCCCCOc1ccccc1`, the inhibition was 9.8%.

For the compound `COc1ccc(NC2=CC(=S)NC(C)(C)C2)cc1`, the inhibition is -9.8%.

In the case of `COc1ccccc1C(=O)OCC(=O)NCCNC(=O)COC(=O)c1ccccc1OC`, the inhibition is 5.1%.

For the compound `CC(=O)c1ccc(OCCN2CCOCC2)cc1`, the inhibition was -16.1%.

Turning to `Cc1cc(C)c(NC(=O)C[N+](C)(C)CC(O)COc2cccc3ccccc23)c(C)c1` (stereo not drawn), the inhibition is 45.4% (active).

With `COc1cccc(OCc2cc(/C=N/NC(=O)c3nc(Cl)c(Cl)c(N)c3Cl)ccc2OC)c1`, the inhibition is -21.4%.

With `COc1ccccc1-c1sc2ccccc2c1C#CC1(O)CCCCC1`, the inhibition is -2.3%.

Turning to `O=C(COC(=O)c1ccccn1)NNC(=O)c1ccc(Br)cc1`, the inhibition was 3.1%.

In the case of `COc1ccc(C(CNC(=O)c2ccc(S(=O)(=O)Nc3ccccc3F)cc2)N(C)C)cc1` (stereo not drawn), the inhibition is 94.8% (active).

As to `Cc1ccc(N2C(=O)N3[C@@H]4c5ccccc5OC[C@@H]4[C@@H](c4ccccc4)[C@@]3(C)C2=O)cc1`, the inhibition was 6.8%.

Consider `O=C(c1ccccc1)c1ccc(C(=O)N2CCN(c3ccccc3)CC2)cc1`, for which the inhibition is 4.4%.

As for `CSCCC(NC(=O)c1ccc(Cl)cc1Cl)C(=O)NNC(=O)c1csc(N2CCOCC2)n1` (stereo not drawn), the inhibition is 58.4% (active).

As to `C#CCOCCOCCOCCNc1nc(N2CCN(C(=O)[C@H](CCC(=O)O)n3cc(C(N)CO)nn3)CC2)nc(N2CCN(C(=O)[C@H](Cc3ccc(O)cc3)n3cc(C(N)[C@H](C)CC)nn3)CC2)n1` (stereo partly drawn), the inhibition was -1.7%.

In the case of `Cc1c(C(=O)N2CCN(c3ccc(F)cc3)CC2)oc2c1C(=O)CCC2`, the inhibition is 3.2%.

Turning to `CN(CCc1ccccn1)C(=O)c1ccc(OC2CCN(Cc3ccccn3)CC2)cc1`, the inhibition is 1.2%.

As to `CCNC(=O)CCc1nc(-c2ccc(C)cc2)no1`, the inhibition is 0.3%.

As to `CC(C)c1ccccc1OCC(O)CN(CC(O)COc1cccc2ccccc12)C(C)C` (stereo not drawn), the inhibition is 10.8%.

Take `COc1cccc2sc3cc(NCC[C@@H]4CCCN4C)ccc3c(=O)c12`: the inhibition is 45.1% (active).

Turning to `CCOC(=O)c1c(S(=O)(=O)Nc2cccc(Cl)c2)c(C)n(C)c1C`, the inhibition is -2.9%.

As to `CNC(=S)NNC(=O)c1ccc(N(C)C)cc1`, the inhibition is -10.9%.

Regarding `CCN(CC(=O)Nc1cc(Cl)ccc1C)C(=O)CSCc1ccc(C)cc1`, the inhibition is 0.3%.

For `CCOC(=O)c1ccc(NC(=O)CCn2c(=O)oc3ccccc32)cc1`, the inhibition was 4.5%.

`CCCC(=O)N(CCN1CCOCC1)c1nc2ccc(OCC)cc2s1`: the inhibition is -2.6%.

In the case of `CN(C)CCCN(C(=O)c1ccc(S(=O)(=O)N2CCCc3ccccc32)cc1)c1nc2ccc(F)cc2s1`, the inhibition is 37.2%.

Regarding `COc1ccc2c(CC(=O)NNC(=O)c3ccccc3F)coc2c1`, the inhibition is 7.9%.

For the compound `O=C(CCC(=O)c1ccccc1)NCc1cccc(C(F)(F)F)c1`, the inhibition was -0.5%.

`O=C(NNC(=S)Nc1ccccc1)c1cccc(S(=O)(=O)N2CCOCC2)c1`: the inhibition was -21.6%.

As to `Oc1ccccc1-c1cc(-c2ccc(Cl)cc2)n[nH]1`, the inhibition is 14.2%.

Regarding `Cc1c(CN2CCC(CO)(CCOc3ccccc3)CC2)[nH]c2ccc(Cl)cc12`, the inhibition is 72.1% (active).

On to `CC(C)n1cnc2c(Nc3cccc(Cl)c3)nc(N(CCO)CCCO)nc21`, for which the inhibition was 64.8% (active).

As to `CCCCN(C)CCCNC(=O)c1cc(-c2cccs2)nc2ccccc12`, the inhibition is 48.3% (active).

For the compound `O=c1cc(CO)oc(C(Nc2cccc(C(F)(F)F)c2)c2ccccn2)c1O` (stereo not drawn), the inhibition was 97.1% (active).

Take `Cc1cccc(C(=O)OC(C)CN2CCN(C)CC2)c1` (stereo not drawn): the inhibition is 9.9%.

On to `CC1(C)Cc2ccccc2-c2[nH]c(=S)[nH]c(=O)c21`, for which the inhibition is 62.2% (active).

Consider `O=C(/C=C/c1cccc([N+](=O)[O-])c1)OCC(=O)N1CCOCC1`, for which the inhibition was -13.5%.

Consider `CCCS(=O)(=O)Nc1c(C(=O)O)[nH]c2ccccc12`, for which the inhibition was 8.6%.

Consider `COc1ccc2sc(-c3ccc(S(C)(=O)=O)cc3)c(-c3ccc(C(N)=O)cc3)c2c1`, for which the inhibition is 38.5%.

On to `COc1ccccc1C(=O)NC(CCSC)C(=O)NNC(=O)c1csc(N2CCOCC2)n1` (stereo not drawn), for which the inhibition is 4.2%.

For the compound `CCSCc1nc(N)nc(NCCc2ccccc2)n1`, the inhibition is 8.1%.

Regarding `CCOCCCNC(=O)c1cn(CC(C)C)c(=O)c2c1c1ccccc1n2C`, the inhibition is 51.1% (active).

Consider `Cc1ccccc1C(CC(=O)c1cccs1)C(C#N)C#N` (stereo not drawn), for which the inhibition is 4.5%.

In the case of `COc1ccc(-n2nc(C(=O)Nc3cc(OC)c(OC)c(OC)c3)c3ccccc3c2=O)c(OC)c1`, the inhibition is 21.2%.

For `Cc1cc(C)c(SCCc2ccncc2)c(C)c1`, the inhibition was 5.6%.

With `C#CCOCCOCCOCCNc1nc(N2CCN(C(=O)CCCCCCCCCCNC(=O)[C@H](CCCCN)n3cc(C)nn3)CC2)nc(N2CCN(C(=O)CCCCCCCCCCNC(=O)[C@H](CO)n3cc(CCCSC)nn3)CC2)n1`, the inhibition is 121% (active).

For `O=C(N/N=C/c1ccccc1O)/C(=C/c1ccccc1)CCO`, the inhibition is 4.1%.

In the case of `Cc1ccc(C(=O)N/C(=C/c2ccc(-c3cccc([N+](=O)[O-])c3)o2)C(=O)NCCCN(C)C)cc1`, the inhibition is 57% (active).

As for `CC[C@@H](C)[C@H](NC(=O)CCc1c(C)c2cc3c4c(oc3c(C)c2oc1=O)CCCC4)C(=O)O`, the inhibition is 2.9%.

Turning to `CCCn1c(SCC(=O)Nc2cccc(C(=O)OCC)c2)nnc1-c1ccoc1C`, the inhibition is 11.9%.

Regarding `NC(N)=N/N=C/c1ccc(OCc2ccc(Cl)cc2Cl)cc1`, the inhibition is 108% (active).

Take `O=C(COC(=O)Cn1cnc2ccccc2c1=O)NCC12CC3CC(CC(C3)C1)C2`: the inhibition was 17.4%.

For `Cc1ccc(C)c(NC(=O)C(c2ccccc2)N2CCN(CC(=O)NC3CC3)CC2)c1` (stereo not drawn), the inhibition is 2.6%.

Turning to `O=C(NNC(=O)c1ccc(Cl)nc1)c1ccc(Br)cc1`, the inhibition was 6.7%.

Turning to `CC[n+]1cc(C)ccc1/C=C/c1ccc(N(C)C)cc1`, the inhibition is -286%.

On to `C#CCOCCOCCOCCNc1nc(N2CCN(C(=O)C([C@@H](C)CC)n3cc(C(N)COC(=O)C(F)(F)F)nn3)CC2)nc(N2CCN(C(=O)[C@H](Cc3ccc(O)cc3)n3cc(C(N)[C@H](C)CC)nn3)CC2)n1` (stereo partly drawn), for which the inhibition was 37.1%.

`CCN(CC)CCC(c1ccc2c(c1)OCO2)c1c(OC)cc(OC)c2c(-c3ccccc3)cc(=O)oc12` (stereo not drawn): the inhibition is 32.1%.

Regarding `Cc1cc2oc3ccc(NCCC4CCCN4C)cc3c(=O)c2cc1C` (stereo not drawn), the inhibition was 33.1%.

`COc1ccc(C(C(=O)NC2CCCCC2)N(C(=O)c2snc(C(N)=O)c2N)c2ccccc2OC)cc1` (stereo not drawn): the inhibition is 8.5%.

Consider `CC1(C)Cc2ccccc2-c2nc(CN3CCOCC3)[nH]c(=O)c21`, for which the inhibition was -5.3%.

Consider `FC(F)Oc1ccccc1C1CC(c2ccc(Br)s2)Nc2ncnn21` (stereo not drawn), for which the inhibition is -2.2%.

As to `CCOC(=O)C1(CCOc2ccccc2)CCN(Cc2cc(OC)c(O)cc2Cl)CC1`, the inhibition was 12%.

Turning to `CC(=O)NC(Cc1ccc(F)c(F)c1)C(=O)NC1CCN(c2nnnn2-c2ccccc2)CC1` (stereo not drawn), the inhibition was -5.3%.

For `CCc1ccc2nc(N(CCCN(C)C)C(=O)c3ccc4c(c3)OCCO4)sc2c1`, the inhibition is 21.3%.
